This is part of a sample that, as a whole, favours compounds with a hit. Of some 83,000 tested, about 20% had one in any assay.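 Single-dose data. Exposure time 48 hours. Values below 10 considered active.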 A number with no mark means an inactive call. Calls of active or inactive are those of the source.
Key:
Experiment in all cases: NCI-60 one-dose screen, 48 h (100 = growth as untreated, 0 = no growth, -100 = all killed)
NCI-H226 lung = settings: 10 µM
NCI-H322M lung = settings: 10 µM
HOP-62 NSCLC = settings: 10 µM
NCI-H460 lung = settings: 10 µM
NCI-H522 lung = settings: 10 µM
A549/ATCC NSCLC = settings: 10 µM
COLO 205 colon = settings: 10 µM
DU-145 prostate = settings: 10 µM
SF-268 CNS = settings: 10 µM
SF-295 CNS = settings: 10 µM
SF-539 CNS = settings: 10 µM
UACC-257 melanoma = settings: 10 µM
HT29 colon = settings: 10 µM
SNB-75 CNS = settings: 10 µM
U251 CNS = settings: 10 µM
PC-3 prostate = settings: 10 µM
SK-MEL-5 melanoma = settings: 10 µM
UACC-62 melanoma = settings: 10 µM
SK-MEL-2 melanoma = settings: 10 µM
HL-60(TB) leukemia = settings: 10 µM unless noted

Row | SMILES | growth (NCI-H226 lung) | growth (NCI-H322M lung) | growth (HOP-62 NSCLC) | growth (NCI-H460 lung) | growth (NCI-H522 lung) | growth (A549/ATCC NSCLC) | growth (COLO 205 colon) | growth (DU-145 prostate) | growth (SF-268 CNS) | growth (SF-295 CNS) | growth (SF-539 CNS) | growth (UACC-257 melanoma) | growth (HT29 colon) | growth (SNB-75 CNS) | growth (U251 CNS) | growth (PC-3 prostate) | growth (SK-MEL-5 melanoma) | growth (UACC-62 melanoma) | growth (SK-MEL-2 melanoma) | growth (HL-60(TB) leukemia)
1 | O=C(/C=C/c1ccc(F)cc1)c1nc2ccccc2n1Cc1ccc(Br)cc1 | -66.2% (active) | -24.8% (active) | -68.6% (active) | -59.4% (active) | -64% (active) | 1.63% (active) | -82.4% (active) | -42.2% (active) | -4.4% (active) | -87.5% (active) | -92.5% (active) | -17.4% (active) | -33.2% (active) | 44.5% | -91.8% (active) | -39.4% (active) | -76.2% (active) | -84% (active) | -61.3% (active) | -21.8% (active)
2 | C#CC[Se]C(=O)c1ccc(C(=O)[Se]CC#C)s1 | 76.5% | 14.5% | 29.8% | 40.9% | 99.8% | 31.1% | 86% | 56% | 105% | 13.3% | 65.5% | 90.7% | 63.6% | 109% | 44.7% | 44.9% | 96.6% | 92.3% | 126% | -19.7% (active)
3 | O=C(NC([Se])=NC1CCCCC1)c1ccc2c(c1)OCO2 | 85.6% | 11.9% | 23.3% | 10.6% | 42.1% | 26.8% | 28.1% | 49% | 122% | 6.53% (active) | 56.9% | 50.5% | 55.6% | 10.6% | 27.6% | 36.4% | 79.3% | 76.3% | 99.6% | 65.7%
4 | C=CC[Se]C(=O)c1cncc(C(=O)[Se]CC=C)c1 | -24.6% (active) | -46.2% (active) | -60.6% (active) | -14% (active) | -89.5% (active) | 7.53% (active) | -47.3% (active) | 5.92% (active) | 7.42% (active) | -55.8% (active) | -99.9% (active) | -75% (active) | -14.4% (active) | -61.4% (active) | -72.9% (active) | -65.8% (active) | -36.3% (active) | -62.3% (active) | -54.1% (active) | -26.2% (active)

From PubChem BioAssay (NCI)
